Reference: the supplement of paper PMC10849652
Of roughly 8,800 targets only a part is listed; those with a hit were picked by preference. About 0.5% of all pairs of compound and target were hits.

How the values were obtained:
Test in all cases: log2 fold change, soluble protein after heating vs DMSO (PISA); higher = thermal stabilisation; K562 lysate, 10 uM; active = over 0.2 and 3.5 SD of the protein, either way, in both replicates (recomputed)
[1] = compound: Cc1cn(-c2cc(NC(=O)c3ccc(C)c(Nc4nccc(-c5cccnc5)n4)c3)cc(C(F)(F)F)c2)cn1 [nilotinib]
Procedure, shortened: (§1)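 Log-two fold change in thermal stability relative to solvent controls is reported from duplicates. For each sample, crude K562 extract from dounce-homogenised pellets in PBS pH 7.4 with 1 mM MgCl2, at 1 mg/mL protein, was treated with 10 μM compound for 30 min. Aliquots heated for 3 min across 48°C-58°C were pooled, brought to 0.5% NP-40 at 4°C and cleared at 21,000xg for 90 min. The supernatant was quantified by TMTpro 16plex LC-MS/MS with channel sums equalised.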

[2] = compound: Cc1nc(Nc2n[nH]c3c2CN(C(=O)N[C@H](CN(C)C)c2ccccc2)C3(C)C)c2sccc2n1
Procedure, shortened: as §1

[3] = compound: Cc1nc(Nc2ncc(C(=O)Nc3c(C)cccc3Cl)s2)cc(N2CCN(CCO)CC2)n1 [dasatinib]
Procedure, shortened: as §1

[4] = compound: Cc1ncc(-c2ccnc(Nc3ccc(S(C)(=O)=O)cc3)n2)n1C(C)C
Procedure, shortened: as §1

[5] = compound: Cn1cc(-c2ccc3c(c2)CCN3C(=O)Cc2cccc(C(F)(F)F)c2)c2c(N)ncnc21
Procedure, shortened: as §1

[6] = compound: Cn1cc(CNCC2CCN(c3ncc(C(=O)NO)cn3)CC2)c2ccccc21 [quisinostat]
Procedure, shortened: as §1

[7] = compound: Cn1cncc1[C@@](N)(c1ccc(Cl)cc1)c1ccc2c(c1)c(-c1cccc(Cl)c1)cc(=O)n2C [tipifarnib]
Procedure, shortened: as §1

[8] = compound: NC(=O)Nc1cc(-c2cccc(F)c2)sc1C(=O)N[C@H]1CCCNC1
Procedure, shortened: as §1

[9] = compound: NC(=O)c1cnc(N[C@@H]2CCCC[C@@H]2N)nc1Nc1cccc(-n2nccn2)c1
Procedure, shortened: as §1

[10] = compound: NC1(c2ccc(-c3nc4ccn5c(=O)[nH]nc5c4cc3-c3ccccc3)cc2)CCC1
Procedure, shortened: as §1

Measured: log2 fold change

MICU1 isoform 3 (UniProt Q9BPX6)
Sequence of UniProt Q9BPX6 (Q9BPX6 whole entry, looked up): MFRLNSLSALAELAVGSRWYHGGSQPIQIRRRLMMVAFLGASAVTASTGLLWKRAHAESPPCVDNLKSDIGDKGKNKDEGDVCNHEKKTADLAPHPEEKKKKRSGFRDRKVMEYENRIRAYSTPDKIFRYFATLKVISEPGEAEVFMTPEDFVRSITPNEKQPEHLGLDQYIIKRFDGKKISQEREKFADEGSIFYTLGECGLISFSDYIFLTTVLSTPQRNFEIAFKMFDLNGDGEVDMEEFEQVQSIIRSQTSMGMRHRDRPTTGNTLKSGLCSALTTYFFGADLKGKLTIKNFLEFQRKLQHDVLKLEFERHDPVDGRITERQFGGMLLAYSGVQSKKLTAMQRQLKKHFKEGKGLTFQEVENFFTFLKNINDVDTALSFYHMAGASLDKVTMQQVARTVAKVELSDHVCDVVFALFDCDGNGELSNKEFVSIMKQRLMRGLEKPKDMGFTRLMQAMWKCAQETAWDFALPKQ
inactive: [1] 0.01 | [2] -0.044 | [3] -0.02 | [4] -0.015 | [5] 0.027 | [6] 0.002 | [7] -0.015 | [8] -0.026 | [9] 0.06 | [10] -0.021

KRIT1 (UniProt O00522)
inactive: [1] -0.011 | [2] -0.04 | [3] 0.027 | [4] 0.041 | [5] -0.048 | [6] -0.147 | [7] -0.135 | [8] 0.09 | [9] 0.021 | [10] -0.005

MAP2K1 (UniProt Q02750)
active: [3] 0.296 | [8] 0.4
inactive: [1] -0.02 | [2] 0.107 | [4] 0.057 | [5] -0.057 | [6] -0.064 | [7] -0.037 | [9] 0.033 | [10] -0.02

MED8 isoform 2 (UniProt Q96G25)
inactive: [1] 0.084 | [2] -0.033 | [3] -0.017 | [4] -0.007 | [5] 0.044 | [6] -0.043 | [7] 0.081 | [8] -0.005 | [9] 0.016 | [10] 0.024

KIF15 (UniProt Q9NS87)
Sequence of UniProt Q9NS87 (Q9NS87 whole entry, looked up): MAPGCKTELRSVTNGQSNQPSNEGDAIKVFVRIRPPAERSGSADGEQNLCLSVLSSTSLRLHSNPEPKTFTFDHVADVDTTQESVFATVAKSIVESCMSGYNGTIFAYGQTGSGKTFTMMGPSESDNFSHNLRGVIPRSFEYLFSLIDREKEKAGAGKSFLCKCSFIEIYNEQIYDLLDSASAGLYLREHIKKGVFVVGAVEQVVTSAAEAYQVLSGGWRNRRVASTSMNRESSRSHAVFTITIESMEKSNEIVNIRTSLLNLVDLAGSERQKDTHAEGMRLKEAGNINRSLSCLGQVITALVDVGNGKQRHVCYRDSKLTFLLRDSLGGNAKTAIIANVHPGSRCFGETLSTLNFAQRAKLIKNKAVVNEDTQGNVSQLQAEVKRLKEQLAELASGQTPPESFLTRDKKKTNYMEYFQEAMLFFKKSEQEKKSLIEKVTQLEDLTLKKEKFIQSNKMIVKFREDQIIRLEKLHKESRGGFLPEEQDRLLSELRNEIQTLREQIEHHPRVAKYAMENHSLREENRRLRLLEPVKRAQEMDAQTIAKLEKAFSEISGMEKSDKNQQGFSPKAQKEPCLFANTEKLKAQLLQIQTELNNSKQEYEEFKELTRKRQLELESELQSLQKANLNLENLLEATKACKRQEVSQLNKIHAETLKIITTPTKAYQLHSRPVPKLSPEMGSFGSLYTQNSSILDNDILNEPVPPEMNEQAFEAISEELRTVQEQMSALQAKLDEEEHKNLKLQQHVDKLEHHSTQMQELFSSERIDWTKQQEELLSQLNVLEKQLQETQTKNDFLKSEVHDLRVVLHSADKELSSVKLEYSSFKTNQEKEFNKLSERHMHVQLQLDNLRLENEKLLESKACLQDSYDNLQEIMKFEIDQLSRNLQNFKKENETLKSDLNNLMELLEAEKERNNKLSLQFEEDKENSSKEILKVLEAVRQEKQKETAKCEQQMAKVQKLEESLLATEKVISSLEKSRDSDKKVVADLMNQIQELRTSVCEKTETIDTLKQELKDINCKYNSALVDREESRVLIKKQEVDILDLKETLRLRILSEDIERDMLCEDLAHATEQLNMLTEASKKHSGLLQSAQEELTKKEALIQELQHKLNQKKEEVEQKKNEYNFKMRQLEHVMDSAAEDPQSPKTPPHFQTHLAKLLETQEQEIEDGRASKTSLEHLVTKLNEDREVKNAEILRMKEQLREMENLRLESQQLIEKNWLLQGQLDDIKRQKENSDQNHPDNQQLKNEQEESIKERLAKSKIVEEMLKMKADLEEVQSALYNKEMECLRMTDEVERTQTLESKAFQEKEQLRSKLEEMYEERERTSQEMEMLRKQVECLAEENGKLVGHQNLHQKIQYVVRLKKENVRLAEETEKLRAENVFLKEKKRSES
inactive: [1] -0.038 | [2] -0.003 | [3] -0.03 | [4] 0.052 | [5] 0.044 | [6] -0.058 | [7] 0.008 | [8] 0.003 | [9] 0.011 | [10] 0

MAP3K4 (UniProt Q9Y6R4)
active: [3] 0.485
inactive: [1] 0.003 | [2] 0.206 | [4] 0.095 | [5] 0.132 | [6] -0.078 | [7] -0.015 | [8] 0.203 | [9] 0.045 | [10] -0.021

KIF14 (UniProt Q15058)
inactive: [1] 0.003 | [2] 0.042 | [3] -0.035 | [4] 0.033 | [5] 0.007 | [6] -0.139 | [7] -0.046 | [8] 0 | [9] 0.001 | [10] -0.024

MINDY1 isoform 3 (UniProt Q8N5J2)
active: [9] 0.548
inactive: [1] -0.03 | [2] 0.154 | [3] -0.086 | [4] 0.271 | [5] 0.159 | [6] -0.006 | [7] 0.022 | [8] -0.072 | [10] 0.038

LYRM4 (UniProt Q9HD34)
inactive: [1] 0.009 | [2] -0.031 | [3] -0.061 | [4] 0.052 | [5] -0.028 | [6] -0.093 | [7] -0.028 | [8] 0.054 | [9] -0.036 | [10] -0.005

LRCH3 (UniProt Q96II8)
inactive: [1] -0.003 | [2] -0.029 | [3] -0.095 | [4] 0.064 | [5] 0.038 | [6] -0.16 | [7] -0.029 | [8] -0.005 | [9] 0.011 | [10] -0.025

MAPKAPK3 (UniProt Q16644)
Sequence of UniProt Q16644 (Q16644 whole entry, looked up): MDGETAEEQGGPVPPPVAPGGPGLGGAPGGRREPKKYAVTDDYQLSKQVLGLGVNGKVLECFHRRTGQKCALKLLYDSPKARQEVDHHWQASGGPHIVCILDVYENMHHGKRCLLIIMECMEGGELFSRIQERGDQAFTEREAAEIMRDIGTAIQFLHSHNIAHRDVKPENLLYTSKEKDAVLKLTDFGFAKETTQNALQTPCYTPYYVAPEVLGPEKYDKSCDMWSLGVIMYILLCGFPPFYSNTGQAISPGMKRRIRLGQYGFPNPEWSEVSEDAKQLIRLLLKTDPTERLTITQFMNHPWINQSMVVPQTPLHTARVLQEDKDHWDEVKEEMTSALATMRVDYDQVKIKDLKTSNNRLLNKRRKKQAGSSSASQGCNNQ
inactive: [1] -0.024 | [2] 0.077 | [3] 0.023 | [4] -0.058 | [5] 0.016 | [6] 0.01 | [7] 0.017 | [8] 0.021 | [9] 0.013 | [10] 0.009

MCMBP (UniProt Q9BTE3)
inactive: [1] -0.01 | [2] -0.008 | [3] -0.031 | [4] -0.028 | [5] 0.008 | [6] -0.039 | [7] 0.024 | [8] 0.039 | [9] 0.014 | [10] -0.033

MAP4K5 (UniProt Q9Y4K4)
inactive: [1] -0.035 | [2] 0 | [4] -0.007 | [5] 0.105 | [6] -0.245 | [7] 0.082 | [9] -0.029 | [10] 0.11
active: [3] 0.528 | [8] 0.468

KIF21A isoform 5 (UniProt Q7Z4S6)
inactive: [1] 0.011 | [2] 0.036 | [3] 0.001 | [4] 0 | [5] 0.001 | [6] -0.011 | [7] -0.048 | [8] 0.048 | [9] -0.009 | [10] -0.028

MOCS1 isoform 8 (UniProt Q9NZB8)
inactive: [1] 0.188 | [2] -0.03 | [3] 0.074 | [4] 0.227 | [5] -0.013 | [6] -0.082 | [7] -0.231 | [8] 0.093 | [9] 0.021 | [10] -0.033

MAP4 (UniProt P27816)
inactive: [1] -0.002 | [2] -0.001 | [3] 0.013 | [4] 0.016 | [5] -0.036 | [6] -0.001 | [7] 0.012 | [8] -0.034 | [9] -0.011 | [10] -0.003

KIF22 (UniProt Q14807)
active: [6] -0.451
inactive: [1] 0.041 | [2] -0.021 | [3] -0.023 | [4] -0.029 | [5] -0.055 | [7] -0.015 | [8] 0.081 | [9] -0.023 | [10] -0.171

MPZL1 (UniProt O95297)
inactive: [1] -0.03 | [2] 0.032 | [3] 0.033 | [4] -0.014 | [5] 0.018 | [6] 0.071 | [7] 0.035 | [8] -0.02 | [9] 0.026 | [10] 0.028

KIF4A (UniProt O95239)
Sequence of UniProt O95239 (O95239 whole entry, looked up): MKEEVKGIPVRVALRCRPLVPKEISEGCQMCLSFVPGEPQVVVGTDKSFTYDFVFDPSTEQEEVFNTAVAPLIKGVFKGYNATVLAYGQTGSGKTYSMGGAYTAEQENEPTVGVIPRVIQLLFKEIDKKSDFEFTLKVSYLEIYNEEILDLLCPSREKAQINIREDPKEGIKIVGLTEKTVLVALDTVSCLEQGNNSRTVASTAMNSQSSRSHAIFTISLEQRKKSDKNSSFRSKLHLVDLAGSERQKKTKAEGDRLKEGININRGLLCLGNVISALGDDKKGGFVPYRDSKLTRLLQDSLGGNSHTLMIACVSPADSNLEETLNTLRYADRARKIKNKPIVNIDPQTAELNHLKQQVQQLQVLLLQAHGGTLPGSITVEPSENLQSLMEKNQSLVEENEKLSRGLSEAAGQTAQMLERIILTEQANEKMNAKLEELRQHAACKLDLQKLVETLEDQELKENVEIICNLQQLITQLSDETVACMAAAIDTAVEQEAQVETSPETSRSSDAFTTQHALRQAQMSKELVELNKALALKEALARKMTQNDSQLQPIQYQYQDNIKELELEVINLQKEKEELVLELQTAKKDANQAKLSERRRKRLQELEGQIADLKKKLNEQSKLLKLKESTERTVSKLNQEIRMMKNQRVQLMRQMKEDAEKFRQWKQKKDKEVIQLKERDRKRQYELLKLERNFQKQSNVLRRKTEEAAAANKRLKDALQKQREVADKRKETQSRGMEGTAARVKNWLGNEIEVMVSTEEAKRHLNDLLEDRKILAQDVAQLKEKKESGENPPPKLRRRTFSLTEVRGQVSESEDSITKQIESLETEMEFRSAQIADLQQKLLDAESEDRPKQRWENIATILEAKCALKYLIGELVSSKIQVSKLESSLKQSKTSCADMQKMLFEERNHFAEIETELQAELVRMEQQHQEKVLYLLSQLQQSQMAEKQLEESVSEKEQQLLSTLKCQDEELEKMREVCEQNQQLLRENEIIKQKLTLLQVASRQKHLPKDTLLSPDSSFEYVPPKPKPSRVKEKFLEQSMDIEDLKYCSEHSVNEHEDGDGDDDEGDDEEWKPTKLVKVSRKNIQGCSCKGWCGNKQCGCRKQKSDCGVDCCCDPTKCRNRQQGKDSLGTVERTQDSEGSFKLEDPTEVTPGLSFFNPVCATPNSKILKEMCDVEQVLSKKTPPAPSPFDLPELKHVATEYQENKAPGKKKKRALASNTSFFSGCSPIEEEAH
inactive: [1] -0.02 | [2] 0.029 | [3] -0.011 | [4] 0.014 | [5] 0.037 | [6] -0.104 | [7] 0.017 | [8] 0.042 | [9] -0.014 | [10] 0.014

MAP2K3 isoform 3 (UniProt P46734)
Sequence of UniProt P46734 (P46734 whole entry, looked up): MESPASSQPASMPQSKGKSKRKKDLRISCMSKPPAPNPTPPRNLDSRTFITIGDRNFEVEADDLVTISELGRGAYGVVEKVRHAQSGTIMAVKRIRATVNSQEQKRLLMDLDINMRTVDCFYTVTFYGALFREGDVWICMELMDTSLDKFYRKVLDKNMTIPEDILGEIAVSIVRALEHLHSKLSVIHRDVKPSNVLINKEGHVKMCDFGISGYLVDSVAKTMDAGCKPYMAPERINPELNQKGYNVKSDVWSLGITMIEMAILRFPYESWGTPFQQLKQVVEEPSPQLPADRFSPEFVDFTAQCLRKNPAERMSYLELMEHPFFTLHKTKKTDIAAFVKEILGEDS
inactive: [1] -0.001 | [2] -0.004 | [3] -0.021 | [4] 0.021 | [5] 0.059 | [6] -0.055 | [7] -0.093 | [8] 0.034 | [9] -0.03 | [10] 0.131

MAP2K2 (UniProt P36507)
inactive: [1] -0.03 | [2] 0.205 | [4] 0.065 | [5] -0.031 | [6] 0 | [7] -0.006 | [9] 0.033 | [10] -0.002
active: [3] 0.445 | [8] 0.495

LZTS1 (UniProt Q9Y250)
Sequence of UniProt Q9Y250 (Q9Y250 whole entry, looked up): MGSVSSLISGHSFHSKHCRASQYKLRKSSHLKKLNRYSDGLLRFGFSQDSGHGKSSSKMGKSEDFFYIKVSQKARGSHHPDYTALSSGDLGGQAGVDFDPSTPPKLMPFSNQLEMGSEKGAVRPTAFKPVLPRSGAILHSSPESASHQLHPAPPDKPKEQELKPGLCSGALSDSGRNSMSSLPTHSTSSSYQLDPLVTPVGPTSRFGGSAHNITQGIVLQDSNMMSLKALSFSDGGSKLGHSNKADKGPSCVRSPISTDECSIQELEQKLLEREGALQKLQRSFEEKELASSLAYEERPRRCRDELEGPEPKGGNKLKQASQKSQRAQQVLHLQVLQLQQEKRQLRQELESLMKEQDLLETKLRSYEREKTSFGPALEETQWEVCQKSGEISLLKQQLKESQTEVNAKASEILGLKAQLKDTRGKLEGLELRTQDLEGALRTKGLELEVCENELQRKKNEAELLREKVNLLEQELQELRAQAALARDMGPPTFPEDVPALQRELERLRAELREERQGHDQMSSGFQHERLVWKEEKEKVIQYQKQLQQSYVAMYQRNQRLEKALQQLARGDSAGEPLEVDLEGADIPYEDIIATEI
active: [6] -1.06
inactive: [1] -0.13 | [2] 0.023 | [3] 0.056 | [4] 0.167 | [5] -0.266 | [7] 0.087 | [8] 0.186 | [9] -0.02 | [10] -0.297

LIG4 (UniProt P49917)
inactive: [1] 0.02 | [2] -0.072 | [3] 0.018 | [4] -0.008 | [5] -0.026 | [6] -0.085 | [7] 0.038 | [8] 0.066 | [9] -0.045 | [10] -0.005

MAPK3 (UniProt P27361)
active: [2] 0.272
inactive: [1] 0.009 | [3] -0.026 | [4] 0.141 | [5] -0.019 | [6] 0.016 | [7] -0.013 | [8] 0.022 | [9] 0.094 | [10] -0.003

LDAH isoform 2 (UniProt Q9H6V9)
inactive: [1] -0.062 | [2] 0.023 | [3] -0.071 | [4] -0.003 | [5] 0.017 | [6] -0.022 | [7] -0.077 | [8] 0.037 | [9] -0.009
active: [10] 0.307

MAPK8 isoform 3 (UniProt P45983)
active: [4] 0.326
inactive: [1] 0.051 | [2] -0.007 | [3] 0.054 | [5] 0.07 | [6] -0.139 | [7] 0.006 | [8] 0.093 | [9] 0.115 | [10] -0.062

MAPK9 (UniProt P45984)
inactive: [1] -0.015 | [2] 0.025 | [3] -0.005 | [4] 0.174 | [5] 0.118 | [6] 0.004 | [7] -0.028 | [8] -0.005 | [9] 0.009 | [10] 0.012

KLC2 (UniProt Q9H0B6)
Sequence of UniProt Q9H0B6 (Q9H0B6 whole entry, looked up): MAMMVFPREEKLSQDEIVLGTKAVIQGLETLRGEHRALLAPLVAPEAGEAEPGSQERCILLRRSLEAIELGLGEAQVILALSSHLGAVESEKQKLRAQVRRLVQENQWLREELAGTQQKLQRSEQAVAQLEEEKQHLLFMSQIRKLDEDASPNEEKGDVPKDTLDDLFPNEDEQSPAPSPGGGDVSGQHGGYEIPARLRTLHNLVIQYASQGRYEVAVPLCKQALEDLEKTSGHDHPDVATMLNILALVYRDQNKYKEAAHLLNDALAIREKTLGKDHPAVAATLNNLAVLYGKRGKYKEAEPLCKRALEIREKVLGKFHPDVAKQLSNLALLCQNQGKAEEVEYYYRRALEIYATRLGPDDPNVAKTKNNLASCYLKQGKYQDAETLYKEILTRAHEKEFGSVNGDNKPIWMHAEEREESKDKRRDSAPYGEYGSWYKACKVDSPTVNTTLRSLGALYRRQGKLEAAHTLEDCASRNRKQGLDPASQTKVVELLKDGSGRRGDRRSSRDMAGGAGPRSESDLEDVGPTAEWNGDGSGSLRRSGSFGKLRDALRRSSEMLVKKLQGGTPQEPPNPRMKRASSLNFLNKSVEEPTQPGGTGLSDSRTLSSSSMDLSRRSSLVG
inactive: [1] 0.016 | [2] 0.013 | [3] -0.062 | [4] 0.067 | [5] 0.041 | [6] -0.017 | [7] 0.063 | [8] 0.012 | [9] 0.013 | [10] -0.036

MON2 isoform 5 (UniProt Q7Z3U7)
inactive: [1] -0.006 | [2] -0.021 | [3] -0.072 | [4] 0.018 | [5] 0.039 | [6] -0.074 | [7] -0.004 | [8] 0.021 | [9] 0.005 | [10] -0.003

LPIN1 isoform 7 (UniProt Q14693)
inactive: [1] -0.032 | [2] 0.026 | [3] -0.107 | [4] 0.182 | [5] 0.028 | [6] -0.032 | [7] -0.104 | [8] 0.035 | [9] -0.04 | [10] 0.003

MED12 isoform 2 (UniProt Q93074)
inactive: [1] -0.017 | [2] -0.025 | [3] -0.024 | [4] -0.009 | [5] 0.01 | [6] -0.05 | [7] 0.005 | [8] 0.034 | [9] 0.019 | [10] 0.002

LUC7L (UniProt Q9NQ29)
inactive: [1] -0.027 | [2] -0.113 | [3] -0.032 | [4] -0.047 | [5] 0.023 | [6] 0.22 | [7] 0.033 | [8] -0.207 | [9] -0.014 | [10] 0.032

METTL21A (UniProt Q8WXB1)
inactive: [1] 0.017 | [2] 0.055 | [3] 0.023 | [4] 0.026 | [5] -0.064 | [6] -0.069 | [7] -0.005 | [8] -0.001 | [9] -0.007 | [10] 0.003
